Results filed as inconclusive are left out. Entries that show only a call come without a potency. The source made the active and inactive calls. Calls follow the shape of the dose curve; as a rule, active = well fitted inhibition curve with a large enough effect; inconclusive = small, poorly fitted or top-dose-only effect; inactive = flat fitted curve, though single readings scatter.
Potency is read from the fitted curve at half-maximal effect.

One assay has as its system CP191. As to the kind of experiment: qHTS profiling for inhibitors of Plasmodium falciparum proliferation (AID 504749). Also: nearly all actives have a fitted effect of over 60% in size. The settings on record: P. falciparum in erythrocytes, SYBR Green DNA, 72 h; series mostly up to 28.7 µM. Put shortly:
(§1)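 Quantitative HTS: compounds pinned into medium, infected erythrocytes added (0.3% parasitemia, 2.5% hematocrit), 72 h culture at 37 C under 5% CO2. Saponin/Triton lysis with SYBR Green I, overnight RT, then fluorescence read.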
In general terms: qHTS replaces the single test concentration by a dilution series.
For the compound `Cc1cc(C(C)(C)C)cc(C)c1CC1=NCCN1`, the Potency result was “inactive”.

Regarding `OCCN1CCN(CCCN2c3ccccc3Sc3ccc(C(F)(F)F)cc32)CC1`, the Potency was 7.94 µM (active).

Consider `O=c1c(-c2ccc(O)cc2)coc2cc(O)cc(O)c12`, for which the Potency entry is “inactive”.

For `CC[N+](CC)(CC)CCOc1cccc(OCC[N+](CC)(CC)CC)c1OCC[N+](CC)(CC)CC`, the Potency result was “inactive”.

On to `CC(C)NCC(O)c1ccc(O)c(O)c1` (configuration not stated), for which the Potency entry is “inactive”.

In the case of `Cc1ccc(C(=O)Nc2ccc(S(=O)(=O)O)c3cc(S(=O)(=O)O)cc(S(=O)(=O)O)c23)cc1NC(=O)c1cccc(NC(=O)Nc2cccc(C(=O)Nc3cc(C(=O)Nc4ccc(S(=O)(=O)O)c5cc(S(=O)(=O)O)cc(S(=O)(=O)O)c45)ccc3C)c2)c1`, the Potency entry was “inactive”.

`CN(C)C(=N)N=C(N)N`: the Potency result was “inactive”.

In the case of `CC[C@@]1(O)C(=O)OCc2c1cc1n(c2=O)Cc2cc3c(CN(C)C)c(O)ccc3nc2-1`, the Potency is 8.91 µM (active).

Take `O=C(c1ccc(OCCN2CCCCC2)cc1)c1c(-c2ccc(O)cc2)sc2cc(O)ccc12`: the Potency is 5.01 µM (active).

With `COC(=O)Nc1nc2ccc(C(=O)c3cccs3)cc2[nH]1`, the Potency result was “inactive”.

On to `Clc1ccc2nsnc2c1NC1=NCCN1`, for which the Potency entry was “inactive”.

For `O=C(Nc1ccc([N+](=O)[O-])cc1Cl)c1cc(Cl)ccc1O`, the Potency is 0.891 µM (active).

As to `CC12CC3CC(C)(C1)CC(N)(C3)C2`, the Potency entry was “inactive”.

In the case of `Cc1cnc(C(=O)NCCc2ccc(S(=O)(=O)NC(=O)NC3CCCCC3)cc2)cn1`, the Potency result was “inactive”.

Take `CCOC(=O)Nc1ccc(NCc2ccc(F)cc2)nc1N`: the Potency is 11.2 µM (active).

On to `C[C@](N)(Cc1ccc(O)c(O)c1)C(=O)O`, for which the Potency entry was “inactive”.

On to `NCCc1cnc[nH]1`, for which the Potency entry is “inactive”.

For the compound `CN(C)CCOC(c1ccccc1)c1ccccc1`, the Potency entry was “inactive”.

`CCC1(c2ccccc2)C(=O)NCNC1=O`: the Potency result is “inactive”.

Take `CC#C[C@]1(O)CC[C@H]2[C@@H]3CCC4=CC(=O)CCC4=C3[C@@H](c3ccc(N(C)C)cc3)C[C@@]21C`: the Potency was 11.2 µM (active).

For the compound `CCCCc1oc2ccccc2c1C(=O)c1cc(I)c(OCCN(CC)CC)c(I)c1`, the Potency is 8.91 µM (active).

`CC(COc1ccccc1)N(CCCl)Cc1ccccc1` (configuration not stated): the Potency result is “inactive”.

With `COc1ccc(CCN(C)CCCC(C#N)(c2ccc(OC)c(OC)c2)C(C)C)cc1OC` (configuration not stated), the Potency entry was “inactive”.

On to `O=C1c2c(O)ccc(O)c2C(=O)c2c(NCCNCCO)ccc(NCCNCCO)c21`, for which the Potency was 3.55 µM (active).

For another assay, the system named is CP192. Described as above. The settings on record: P. falciparum in erythrocytes, SYBR Green DNA, 72 h; series mostly up to 28.7 µM. Put shortly:
as §1
In the case of `CC1(CN2CCC(n3c(=O)[nH]c4ccccc43)CC2)OCc2ccccc2-n2cccc21` (configuration not stated), the Potency entry was “inactive”.

`O=c1c(-c2ccc(O)cc2)coc2cc(O)cc(O)c12`: the Potency entry is “inactive”.

As to `CC[N+](CC)(CC)CCOc1cccc(OCC[N+](CC)(CC)CC)c1OCC[N+](CC)(CC)CC`, the Potency entry was “inactive”.

For `CC(C)NCC(O)c1ccc(O)c(O)c1` (configuration not stated), the Potency result is “inactive”.

As for `CN(Cc1cnc2nc(N)nc(N)c2n1)c1ccc(C(=O)N[C@@H](CCC(=O)O)C(=O)O)cc1`, the Potency result is “inactive”.

With `Cc1ccc(C(=O)Nc2ccc(S(=O)(=O)O)c3cc(S(=O)(=O)O)cc(S(=O)(=O)O)c23)cc1NC(=O)c1cccc(NC(=O)Nc2cccc(C(=O)Nc3cc(C(=O)Nc4ccc(S(=O)(=O)O)c5cc(S(=O)(=O)O)cc(S(=O)(=O)O)c45)ccc3C)c2)c1`, the Potency result is “inactive”.

In the case of `CC(C)NCC(O)COc1ccc(CCOCC2CC2)cc1` (configuration not stated), the Potency entry is “inactive”.

For `COC(=O)Nc1nc2ccc(C(=O)c3cccs3)cc2[nH]1`, the Potency entry is “inactive”.

Turning to `Clc1ccc2nsnc2c1NC1=NCCN1`, the Potency entry is “inactive”.

Regarding `CN1CCC(=C2c3ccccc3CC(=O)c3sccc32)CC1`, the Potency result was “inactive”.

In the case of `CC12CC3CC(C)(C1)CC(N)(C3)C2`, the Potency result is “inactive”.

In the case of `O=C(c1ccc(F)cc1)C1CCN(CCn2c(=O)[nH]c3ccccc3c2=O)CC1`, the Potency result is “inactive”.

With `Cc1cnc(C(=O)NCCc2ccc(S(=O)(=O)NC(=O)NC3CCCCC3)cc2)cn1`, the Potency result was “inactive”.

Consider `Clc1ccc2c(c1)C(N1CCNCC1)=Nc1ccccc1O2`, for which the Potency result was “inactive”.

On to `Clc1ccc(C(c2ccccc2Cl)C(Cl)Cl)cc1` (configuration not stated), for which the Potency entry was “inactive”.

In the case of `C[C@](N)(Cc1ccc(O)c(O)c1)C(=O)O`, the Potency entry was “inactive”.

Turning to `NCCc1cnc[nH]1`, the Potency result is “inactive”.

`CN(C)CCOC(c1ccccc1)c1ccccc1`: the Potency result is “inactive”.

Take `CNCCCC12CCC(c3ccccc31)c1ccccc12`: the Potency entry is “inactive”.

As for `CN(C)CCC=C1c2ccccc2C=Cc2ccccc21`, the Potency result is “inactive”.

`CCC1(c2ccccc2)C(=O)NCNC1=O`: the Potency entry was “inactive”.

For `COc1ccccc1OCCNCC(O)COc1cccc2[nH]c3ccccc3c12` (configuration not stated), the Potency entry is “inactive”.

Turning to `CC(COc1ccccc1)N(CCCl)Cc1ccccc1` (configuration not stated), the Potency result is “inactive”.

Take `COc1ccc(CCN(C)CCCC(C#N)(c2ccc(OC)c(OC)c2)C(C)C)cc1OC` (configuration not stated): the Potency result was “inactive”.

For a further assay, the system named is CP194. The assay is described as above. Particulars: P. falciparum in erythrocytes, SYBR Green DNA, 72 h; series mostly up to 28.7 µM. Summed up: as §1
As for `Cc1cc(C(C)(C)C)cc(C)c1CC1=NCCN1`, the Potency result is “inactive”.

Regarding `OCCN1CCN(CCCN2c3ccccc3Sc3ccc(C(F)(F)F)cc32)CC1`, the Potency was 10.7 µM (active).

Consider `O=c1c(-c2ccc(O)cc2)coc2cc(O)cc(O)c12`, for which the Potency entry is “inactive”.

For the compound `CC[N+](CC)(CC)CCOc1cccc(OCC[N+](CC)(CC)CC)c1OCC[N+](CC)(CC)CC`, the Potency result was “inactive”.

In the case of `CC(C)NCC(O)c1ccc(O)c(O)c1` (configuration not stated), the Potency result is “inactive”.

Regarding `CN(Cc1cnc2nc(N)nc(N)c2n1)c1ccc(C(=O)N[C@@H](CCC(=O)O)C(=O)O)cc1`, the Potency result was “inactive”.

On to `Cc1ccc(C(=O)Nc2ccc(S(=O)(=O)O)c3cc(S(=O)(=O)O)cc(S(=O)(=O)O)c23)cc1NC(=O)c1cccc(NC(=O)Nc2cccc(C(=O)Nc3cc(C(=O)Nc4ccc(S(=O)(=O)O)c5cc(S(=O)(=O)O)cc(S(=O)(=O)O)c45)ccc3C)c2)c1`, for which the Potency entry is “inactive”.

With `CC[C@@]1(O)C(=O)OCc2c1cc1n(c2=O)Cc2cc3c(CN(C)C)c(O)ccc3nc2-1`, the Potency was 4.78 µM (active).

As to `CC(C)NCC(O)COc1ccc(CCOCC2CC2)cc1` (configuration not stated), the Potency entry was “inactive”.

For the compound `COC(=O)Nc1nc2ccc(C(=O)c3cccs3)cc2[nH]1`, the Potency entry is “inactive”.

For the compound `Clc1ccc2nsnc2c1NC1=NCCN1`, the Potency entry is “inactive”.

For `CC12CC3CC(C)(C1)CC(N)(C3)C2`, the Potency result was “inactive”.

With `O=C(c1ccc(F)cc1)C1CCN(CCn2c(=O)[nH]c3ccccc3c2=O)CC1`, the Potency result was “inactive”.

Take `Cc1cnc(C(=O)NCCc2ccc(S(=O)(=O)NC(=O)NC3CCCCC3)cc2)cn1`: the Potency entry is “inactive”.

`C[C@](N)(Cc1ccc(O)c(O)c1)C(=O)O`: the Potency entry was “inactive”.

Regarding `NCCc1cnc[nH]1`, the Potency entry was “inactive”.

Take `CCC1(c2ccccc2)C(=O)NCNC1=O`: the Potency result was “inactive”.

For the compound `CC#C[C@]1(O)CC[C@H]2[C@@H]3CCC4=CC(=O)CCC4=C3[C@@H](c3ccc(N(C)C)cc3)C[C@@]21C`, the Potency is 16.9 µM (active).

For the compound `O=C1c2c(O)ccc(O)c2C(=O)c2c(NCCNCCO)ccc(NCCNCCO)c21`, the Potency is 6.42 µM (active).

Values taken from PubChem BioAssay (NCATS).
